Among the test systems are SK-MEL-2 melanoma; EKVX NSCLC; SN12C renal; UO-31 renal; TK-10 renal; ACHN renal; CAKI-1 renal; A498 renal; CCRF-CEM leukemia; MOLT-4 leukemia; RPMI-8226 leukemia; OVCAR-8 ovarian; OVCAR-5 ovarian; OVCAR-4 ovarian; SK-OV-3 ovarian; IGROV1 ovarian; OVCAR-3 ovarian; HS 578T breast; NCI/ADR-RES ovarian.
Holding throughout (assay): NCI-60 one-dose screen, 48 h (100 = growth as untreated, 0 = no growth, -100 = all killed)
Conditions in all cases: 10 µM unless noted

Compounds without any hit were thinned out: in the full panel of roughly 83,000, 20% have a hit.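 Each cell line was grown in a 96-well plate and treated with one concentration of compound for 48 hours. Values below 10 were considered active.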 A number with no mark means an inactive call. Activity calls are given as the source filed them.

In the case of `COc1ccc(-c2nc3ccc(-c4nc5ccc(N6CCN(c7ccccc7)CC6)cc5[nH]4)cc3[nH]2)cc1OC`, the growth with SK-MEL-2 melanoma is 89%; in the test on EKVX NSCLC, 40.1%; in the test on SN12C renal, 52%; in the test with UO-31 renal, 99.6%; in the test with TK-10 renal it was 12.4%; in the test with ACHN renal, 44.8%. Also, the growth in the test on CAKI-1 renal is 65.3%; with A498 renal, 88.4%; in the test with CCRF-CEM leukemia it was 6.07% (active); in the test with MOLT-4 leukemia, -5.57% (active); in the test on RPMI-8226 leukemia, -23% (active); with OVCAR-8 ovarian, -4.55% (active). Besides, the growth in the test on OVCAR-5 ovarian is -44.1% (active); in the test on OVCAR-4 ovarian it was -49.9% (active); in the test with SK-OV-3 ovarian it was 107%; with IGROV1 ovarian, 16.2%; in the test with OVCAR-3 ovarian, -68.3% (active); in the test on HS 578T breast it was -0.217% (active). Moreover, the growth in the test on NCI/ADR-RES ovarian is 67.3%.

On to `Cc1cc(C)c2nc3nc(C)cc(C)c3c(N)c2c1`, for which the growth in the test with SK-MEL-2 melanoma is 30.4%; in the test on EKVX NSCLC, 28.1%; in the test with SN12C renal it was 24.9%; with UO-31 renal, -1.17% (active); with TK-10 renal it was 41.4%; in the test with ACHN renal, 5.3% (active). The growth is 10.4% in the test on CAKI-1 renal; 47% with A498 renal; 42.3% in the test with CCRF-CEM leukemia; -18.6% (active) in the test on MOLT-4 leukemia; -13.5% (active) with RPMI-8226 leukemia; 45.3% with OVCAR-8 ovarian. The growth is 28.7% with OVCAR-5 ovarian; 33.6% with OVCAR-4 ovarian; 25.4% in the test with SK-OV-3 ovarian; 26.5% with OVCAR-3 ovarian; 24.3% with HS 578T breast; 30.9% in the test with NCI/ADR-RES ovarian.

With `C=C(C)[C@@H]1CC[C@]2(C(=O)OC)CC[C@]3(C)[C@H](CC[C@@H]4[C@@]5(C)C/C(=C/c6ccc(OC)cc6)C(=O)C(C)(C)[C@@H]5CC[C@]43C)[C@@H]12`, the growth is 104% with SK-MEL-2 melanoma; 84.7% with EKVX NSCLC; 84.9% in the test with SN12C renal; 79.7% with UO-31 renal; 107% with TK-10 renal; 90.5% in the test on ACHN renal. For the same compound, the growth in the test with CAKI-1 renal was 90.5%; with A498 renal, 93.7%; with CCRF-CEM leukemia, 58.8%; in the test on MOLT-4 leukemia it was 58.3%; in the test on RPMI-8226 leukemia, 54.8%; in the test with OVCAR-8 ovarian, 102%. For the same compound, the growth in the test with OVCAR-5 ovarian is 93.4%; in the test with OVCAR-4 ovarian, 85.8%; in the test on SK-OV-3 ovarian it was 102%; in the test with IGROV1 ovarian, 100%; with OVCAR-3 ovarian, 86.7%; in the test on HS 578T breast, 94.9%. Also, the growth with NCI/ADR-RES ovarian is 93.2%.

Take `CCCOc1ccc2nc(NC(=O)OC)[nH]c2c1`: the growth was -1.33% (active) with SK-MEL-2 melanoma; 57.1% with EKVX NSCLC; 23.2% in the test on SN12C renal; 37.5% with UO-31 renal; 35.7% in the test with TK-10 renal; 31.5% with ACHN renal. Besides, the growth in the test on CAKI-1 renal is 51.7%; with A498 renal, 9.31% (active); in the test with CCRF-CEM leukemia, 7.62% (active); in the test with MOLT-4 leukemia, 17.7%; with RPMI-8226 leukemia, 7.83% (active); in the test on OVCAR-8 ovarian, 3.91% (active). For the same compound, the growth with OVCAR-5 ovarian is 39.2%; with OVCAR-4 ovarian, 53.3%; with SK-OV-3 ovarian, 4.92% (active); in the test on IGROV1 ovarian, 36.9%; in the test on OVCAR-3 ovarian it was -46.8% (active); in the test with HS 578T breast, 29.8%. In addition, the growth in the test with NCI/ADR-RES ovarian was -6.3% (active).

Regarding `CC(=O)O[C@H]1CC[C@]2(C)[C@H]3CC=C4[C@@H]5CC(C)(C)CC[C@]5(C(=O)NCCNCCNCCN)CC[C@@]4(C)[C@]3(C)CC[C@H]2C1(C)C`, the growth was 96.9% in the test with SK-MEL-2 melanoma; 81.9% in the test with EKVX NSCLC; 89.5% in the test on SN12C renal; 79.1% in the test on UO-31 renal; 97.2% in the test on TK-10 renal; -25.4% (active) in the test with ACHN renal. Moreover, the growth was 77.8% in the test with CAKI-1 renal; 54.6% in the test with A498 renal; -9.21% (active) with CCRF-CEM leukemia; -13% (active) with MOLT-4 leukemia; -23.7% (active) in the test with RPMI-8226 leukemia; -0.659% (active) in the test with OVCAR-8 ovarian. The growth is 10% in the test on OVCAR-5 ovarian; 34.9% in the test on OVCAR-4 ovarian; 101% with SK-OV-3 ovarian; 46.9% in the test with IGROV1 ovarian; -30.6% (active) with OVCAR-3 ovarian; 92.2% with HS 578T breast. The growth with NCI/ADR-RES ovarian was 74.6%.

For the compound `C=CC(=O)Nc1cccc(-c2nc(SC)nc(Nc3ccccc3OC)c2C#N)c1`, the growth is 73.9% in the test on SK-MEL-2 melanoma; 63.7% in the test with EKVX NSCLC; 48.4% in the test with SN12C renal; 19.2% with UO-31 renal; 36.1% in the test with TK-10 renal; 37.7% with ACHN renal. For the same compound, the growth was 56.6% in the test with CAKI-1 renal; 61.4% in the test on A498 renal; 40.8% in the test on CCRF-CEM leukemia; 33.4% in the test with MOLT-4 leukemia; 29.7% with RPMI-8226 leukemia; 42.9% in the test with OVCAR-5 ovarian. The growth was -26.4% (active) with OVCAR-4 ovarian; 91.8% in the test on SK-OV-3 ovarian; 69.3% in the test on IGROV1 ovarian; 23.4% in the test with OVCAR-3 ovarian; 16.8% in the test on HS 578T breast; 29.3% in the test on NCI/ADR-RES ovarian.

Consider `CC(C)n1c(/C=C/[C@@H](O)C[C@@H](O)CC(=O)O)c(-c2ccc(F)cc2)c2ccccc21`, for which the growth in the test on SK-MEL-2 melanoma was 15%; with EKVX NSCLC, 52.7%; in the test with SN12C renal it was 36.4%; in the test on UO-31 renal it was 44.7%; in the test with TK-10 renal, 88.7%; in the test with ACHN renal, 10.3%. Further, the growth with CAKI-1 renal is -42.9% (active); in the test on A498 renal, -21.3% (active); in the test with CCRF-CEM leukemia, 59.8%; with MOLT-4 leukemia it was 60.8%; with RPMI-8226 leukemia it was 53.2%; in the test on OVCAR-8 ovarian, 40.2%. The growth in the test on OVCAR-5 ovarian was 85.8%; in the test on OVCAR-4 ovarian, 90.4%; in the test on SK-OV-3 ovarian, 72.6%; in the test on IGROV1 ovarian it was 34.3%; in the test with OVCAR-3 ovarian, 84.8%; in the test on HS 578T breast, 55.1%. In addition, the growth with NCI/ADR-RES ovarian was 22.1%.

Take `O=C1/C(=C/c2cn(-c3ccccc3)nc2-c2ccccc2)SC(=S)N1CCc1ccccc1`: the growth is 108% in the test with SK-MEL-2 melanoma; 96.6% in the test with EKVX NSCLC; 98.6% in the test with SN12C renal; 88.5% in the test on UO-31 renal; 106% in the test with TK-10 renal; 104% with ACHN renal. The growth in the test with CAKI-1 renal is 85.2%; in the test on A498 renal it was 95.7%; in the test with CCRF-CEM leukemia, 102%; in the test with MOLT-4 leukemia, 99.4%; in the test on RPMI-8226 leukemia, 102%; with OVCAR-8 ovarian, 105%. The growth is 107% in the test with OVCAR-5 ovarian; 103% with OVCAR-4 ovarian; 109% in the test on SK-OV-3 ovarian; 108% in the test on IGROV1 ovarian; 107% in the test on OVCAR-3 ovarian; 104% with HS 578T breast. For the same compound, in the test on NCI/ADR-RES ovarian, the growth was 107%.

The record behind these values is PubChem BioAssay (NCI).
